Structures can show the parent of a compound that is named as a salt. ± gives the standard deviation of the averaged measurements.
Experiments:
Assay in all cases: growth (OD600 after 10 h); higher = more growth (less inhibition)
[1] = system: E. coli TESEC Alr+ wild-type control; conditions: compound 0.1 mM; raw OD600 reference: median of DMSO wells 0.241, cell-free background 0.041
Protocol: (§1)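 TESEC Mtb Alr E. coli, or the Alr+ wild-type control, in 384-well plates with Prestwick library compounds at 0.1 mM and 1% DMSO, across arabinose induction levels of 1E3 to 1E7 nM. Growth is read as OD600 after 10 h at 37 °C in triplicate biological replicates.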

[2] = system: E. coli TESEC Mtb Alr; conditions: compound 0.1 mM
Protocol: as §1

[3] = system: E. coli TESEC Mtb Asd; conditions: compound 0.1 mM
Protocol: (§2)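 TESEC E. coli strains in which the native enzyme is deleted and replaced by arabinose-inducible Mtb Asd, DapB, CysH or TrpD, each grown in its selective medium. Strains were screened against the Prestwick library at 0.1 mM and 1% DMSO in 384-well format at low and high arabinose induction. Growth is read as OD600 after 10 h in triplicate.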

[4] = system: E. coli TESEC Mtb DapB; conditions: compound 0.1 mM
Protocol: as §2

[5] = system: E. coli TESEC Alr+ wild-type control; conditions: compound 0.1 mM; raw OD600 reference: median of DMSO wells 0.49, cell-free background 0.052
Protocol: (§3)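 TESEC Mtb Alr E. coli (ΔaraC ΔtolC ΔentC Δalr ΔdadX, arabinose-inducible Mtb Alr) or the Alr+ wild-type control strain, grown in defined M9-fructose medium without D-alanine in 96-well plates with Prestwick library compounds at 0.1 mM and 1% DMSO. Low Alr induction is 0.1 µM arabinose and high induction is 10 mM arabinose.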

[6] = system: E. coli TESEC Mtb Alr; conditions: compound 0.1 mM; remark: listed apart in the source
Protocol: as §3

[7] = arabinose 1000 nM, raw OD600 reference: median of DMSO wells 0.294, cell-free background 0.041
[8] = arabinose 10000 nM, raw OD600 reference: median of DMSO wells 0.264, cell-free background 0.041
[9] = arabinose 100000 nM, raw OD600 reference: median of DMSO wells 0.201, cell-free background 0.041
[10] = arabinose 1000000 nM, raw OD600 reference: median of DMSO wells 0.193, cell-free background 0.041
[11] = arabinose 10000000 nM, raw OD600 reference: median of DMSO wells 0.146, cell-free background 0.041
[12] = arabinose induction (level): High, raw OD600 reference: median of DMSO wells 0.331, cell-free background 0.041
[13] = arabinose induction (level): Low, raw OD600 reference: median of DMSO wells 0.417, cell-free background 0.041
[14] = arabinose induction (level): High, raw OD600 reference: median of DMSO wells […], cell-free background 0.041
[15] = arabinose induction (level): Low, raw OD600 reference: median of DMSO wells 0.227, cell-free background 0.041
[16] = arabinose 100 nM, raw OD600 reference: median of DMSO wells 0.413, cell-free background 0.052
[17] = arabinose 10000000 nM, raw OD600 reference: median of DMSO wells […], cell-free background 0.052

SMILES | growth [1] | growth [2, 7] | growth [2, 8] | growth [2, 9] | growth [2, 10] | growth [2, 11] | growth [3, 12] | growth [3, 13] | growth [4, 14] | growth [4, 15] | growth [5] | growth [6, 16] | growth [6, 17]
CO/N=C(\C(=O)N[C@@H]1C(=O)N2C(C(=O)OC(C)OC(C)=O)=C(COC(N)=O)CS[C@H]12)c1ccco1 (some centres not stated) [Cefuroxime axetil] | 0.148 ± 0.0057 | 0.115 ± 0.007 | 0.0663 ± 0.0028 | 0.124 ± 0.0033 | 0.166 ± 0.0066 | 0.158 ± 0.006 | 0.246 ± 0.023 | 0.316 ± 0.011 | 0.196 ± 0.022 | 0.215 ± 0.057 | 0.427 ± 0.051 | 0.059 ± 0.0076 | 0.257 ± 0.011
CC(C)(C)NC[C@@H](O)COc1cccc2c1CCCC2=O [(+) -Levobunolol hydrochloride] | 0.226 ± 0.012 | 0.291 ± 0.0069 | 0.267 ± 0.007 | 0.18 ± 0.0047 | 0.182 ± 0.0049 | 0.136 ± 0.003 | 0.459 ± 0.021 | 0.467 ± 0.022 | 0.205 ± 0.021 | 0.224 ± 0.017 | 0.546 ± 0.077 | 0.412 ± 0.012 | 0.339 ± 0.013
CN1CCN(C2=Nc3ccccc3Oc3ccc(Cl)cc32)CC1 [Loxapine succinate] | 0.166 ± 0.0027 | 0.182 ± 0.0068 | 0.194 ± 0.0033 | 0.189 ± 0.0039 | 0.12 ± 0.0061 | 0.158 ± 0.0041 | 0.201 ± 0.029 | 0.214 ± 0.021 | 0.19 ± 0.0079 | 0.248 ± 0.079 | 0.399 ± 0.0093 | 0.381 ± 0.017 | 0.224 ± 0.014
Clc1ccc(COC(Cn2ccnc2)c2ccc(Cl)cc2Cl)cc1 (configuration not stated) [Econazole nitrate] | 0.0521 ± 0.0032 | 0.048 ± 0.0022 | 0.05773 ± 5.8e-05 | 0.0544 ± 0.0013 | 0.0574 ± 0.0015 | 0.0483 ± 0.0014 | 0.0469 ± 0.00075 | 0.04693 ± 0.00042 | 0.04893 ± 0.00047 | 0.0996 ± 0.064 | 0.056 ± 0.002 | 0.059 ± 0.0077 | 0.0553 ± 0.0037
COc1cc(C(=O)N2CCOCC2)cc(OC)c1OC [Trimetozine] | 0.253 ± 0.004 | 0.313 ± 0.014 | 0.2694 ± 0.0015 | 0.22 ± 0.0037 | 0.203 ± 0.023 | 0.14 ± 0.0052 | 0.288 ± 0.0085 | 0.441 ± 0.018 | 0.192 ± 0.02 | 0.229 ± 0.0089 | 0.616 ± 0.021 | 0.401 ± 0.0073 | 0.363 ± 0.0044
CCOc1nc2cccc(C(=O)O)c2n1Cc1ccc(-c2ccccc2-c2nnn[nH]2)cc1 [Candesartan] | 0.238 ± 0.0077 | 0.297 ± 0.0053 | 0.285 ± 0.0054 | 0.212 ± 0.023 | 0.222 ± 0.015 | 0.141 ± 0.0058 | 0.292 ± 0.03 | 0.265 ± 0.029 | 0.197 ± 0.0041 | 0.205 ± 0.024 | 0.642 ± 0.092 | 0.415 ± 0.0062 | 0.355 ± 0.0055
CC(C)C[C@H](NC(=O)[C@@H](O)[C@H](N)Cc1ccccc1)C(=O)O [Ubenimex] | 0.24 ± 0.011 | 0.28 ± 0.0072 | 0.2345 ± 0.0011 | 0.215 ± 0.028 | 0.185 ± 0.006 | 0.132 ± 0.0031 | 0.395 ± 0.019 | 0.382 ± 0.025 | 0.192 ± 0.017 | 0.229 ± 0.015 | 0.528 ± 0.089 | 0.396 ± 0.011 | 0.323 ± 0.018
COCCOC(=O)C1=C(C)NC(C)=C(C(=O)OC/C=C/c2ccccc2)C1c1cccc([N+](=O)[O-])c1 (configuration not stated) [Cilnidipine] | 0.275 ± 0.0065 | 0.333 ± 0.0093 | 0.304 ± 0.028 | 0.195 ± 0.022 | 0.14 ± 0.015 | 0.164 ± 0.0066 | 0.187 ± 0.016 | 0.319 ± 0.026 | 0.169 ± 0.0093 | 0.21 ± 0.025 | 0.518 ± 0.028 | 0.457 ± 0.0093 | 0.253 ± 0.026
C[C@]12CCC(=O)C=C1CC[C@@H]1[C@@H]2[C@@H](O)C[C@@]2(C)[C@H]1CC[C@]2(O)C(=O)CO [Hydrocortisone base] | 0.218 ± 0.012 | 0.265 ± 0.024 | 0.253 ± 0.0038 | 0.173 ± 0.026 | 0.169 ± 0.0059 | 0.137 ± 0.0037 | 0.294 ± 0.076 | 0.307 ± 0.074 | 0.183 ± 0.017 | 0.209 ± 0.047 | 0.578 ± 0.1 | 0.407 ± 0.0089 | 0.302 ± 0.0092
CNCCCN1c2ccccc2CCc2ccccc21 [Desipramine hydrochloride] | 0.184 ± 0.0044 | 0.228 ± 0.021 | 0.275 ± 0.013 | 0.199 ± 0.021 | 0.1277 ± 0.00069 | 0.168 ± 0.0031 | 0.157 ± 0.011 | 0.222 ± 0.03 | 0.171 ± 0.014 | 0.202 ± 0.0094 | 0.578 ± 0.053 | 0.403 ± 0.01 | 0.287 ± 0.011
CC(=O)OCC(=O)[C@@]12OC3(CCCC3)O[C@@H]1C[C@H]1[C@@H]3CCC4=CC(=O)C=C[C@]4(C)[C@@]3(F)[C@@H](O)C[C@@]12C [Amcinonide] | 0.185 ± 0.011 | 0.287 ± 0.066 | 0.272 ± 0.011 | 0.241 ± 0.059 | 0.242 ± 0.07 | 0.172 ± 0.011 | 0.451 ± 0.11 | 0.402 ± 0.067 | 0.222 ± 0.043 | 0.265 ± 0.025 | 0.462 ± 0.024 | 0.4092 ± 0.0021 | 0.304 ± 0.0053
CCN(CCO)CCCC(C)Nc1ccnc2cc(Cl)ccc12 (configuration not stated) [Hydroxychloroquine sulfate] | 0.228 ± 0.0034 | 0.282 ± 0.011 | 0.27 ± 0.0028 | 0.19 ± 0.015 | 0.1939 ± 0.0019 | 0.147 ± 0.0019 | 0.265 ± 0.052 | 0.352 ± 0.013 | 0.198 ± 0.0048 | 0.24 ± 0.04 | 0.54 ± 0.024 | 0.405 ± 0.01 | 0.354 ± 0.017
Cc1cn([C@H]2C[C@H](N=[N+]=[N-])[C@@H](CO)O2)c(=O)[nH]c1=O [Zidovudine, AZT] | 0.0935 ± 0.0041 | 0.0804 ± 0.011 | 0.0544 ± 0.0014 | 0.0839 ± 0.0005 | 0.0604 ± 0.0022 | 0.103 ± 0.0045 | 0.1 ± 0.0079 | 0.0819 ± 0.012 | 0.148 ± 0.0088 | 0.0825 ± 0.0056 | 0.199 ± 0.0087 | 0.166 ± 0.012 | 0.125 ± 0.017
COc1c2occc2c(OC)c2c(=O)cc(C)oc12 [Khellin] | 0.206 ± 0.0044 | 0.2539 ± 0.0022 | 0.245 ± 0.0065 | 0.189 ± 0.0037 | 0.149 ± 0.0057 | 0.1439 ± 0.00044 | 0.317 ± 0.081 | 0.35 ± 0.016 | 0.182 ± 0.0039 | 0.253 ± 0.1 | 0.418 ± 0.038 | 0.3963 ± 0.0035 | 0.306 ± 0.032
